We go through 40 sequences from the supplement of paper PMC6555819.

The subject of this test is VDR:RXRa (NR concentration 270 nM, RXRa partner concentration 90 nM). As to the kind of experiment: PBM binding z-score (relative to random genomic background probes); higher = stronger binding; sequences stand for … in GC…GCGATTGACAGCGTAGAATGAAGG
Here is the method:
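Protein-binding microarray (Agilent 4x180K custom design, double-stranded 60-nt probes: 5' GC cap, 34-nt variable region, 24-nt constant primer region; full probe sequence given). Purified or IVT nuclear receptor:RXRα heterodimers (3:1 NR:RXRα, mostly 270:90 nM) or homodimers were incubated for 1 h in PBS with 2% milk and no ligand, then detected with Alexa488 antibodies. Fluorescence from o1-orientation probes (~5 replicates averaged) was converted to z-scores against 500 random hg19 background probes. Variable regions are seed direct-repeat (DR0–DR5) sites, all their single-nucleotide variants and half-site ablations.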
In turn, TCGAGTAGGTTACGGGGGCAGTCAGGGATGAAGA registered a PBM binding z-score of 2.8.

Take GGAACGGGGGCAAGTTGATAGCAGAGTTTGATGG: the PBM binding z-score was 3.44.

The sequence CGAACTAGGTCACAGGACAGTGAAAGGCGACGTA had a PBM binding z-score of 1.61.

In turn, CCTAGTTGGTCAGGAGGTCACATACCGGATATGA yielded a PBM binding z-score of 3.57.

On to CCTAGTGGGTCAGGAGGTCACACACCGGATATGA, for which the PBM binding z-score was found to be 4.65.

In turn, ACTAGTTGGTAAGCTGAGGTCACACACAATTCGG yielded a PBM binding z-score of 3.71.

As for CCGAGTAGGTTACGAGGGGGAATTCAGTGCGAAT, the PBM binding z-score is 1.7.

Take TCGAGTAGGTTACGGGGGCCTTCAGGGATGAAGA: the PBM binding z-score came out at 2.11.

CCTACTGGGCCAACAAGGTCATTGATGCCGATAA displayed a PBM binding z-score of 5.56.

For ATATGTAGGTTAGGGTCATCCAGAAAGTAGGGAA, the PBM binding z-score was 4.46.

Consider CTATGTAGGTTAAGGGTGTCATTCAGTTTGAAAG, for which the PBM binding z-score is 3.24.

Sequence TCGAGTAGGTTACGGGGGGATTCAGGGATGAAGA gave a PBM binding z-score of 3.28.

On to CCTTACGGGTCAGGAGGTTATAGCACGACGAGCG, for which the PBM binding z-score came out at 3.14.

On to CTATGTAGGTTAAGGGGGTCGTTCAGTTTGAAAG, for which the PBM binding z-score turned out to be 6.43.

Take TCTAGCTGGTCACGGAGGTCACACACGACGGGTA: the PBM binding z-score is 6.05.

In turn, CGAACTAGGTCAACGGACAGTGAAAGGCGACGTA yielded a PBM binding z-score of 1.12.

As to CATACAGGGTAAGCTAGGCCAGAGTAGGGACGGC, the PBM binding z-score was -0.528.

CGAACTAGATCACCAGGACAGTGAAGAGGTTGGA: the PBM binding z-score was -0.366.

In turn, CCGAGTAGGTTACGAGGGGGCATGCAGTGCGAAT returned a PBM binding z-score of 4.63.

Sequence CCTTCTGGGCCATTCAGAGGTCATTGATCATATG came in with a PBM binding z-score of 4.01.

CCGAGTAGGTTACGAGGGGGCATTAAGTGCGAAT returned a PBM binding z-score of 5.39.

On to CTGAGTAGGTTACGAGGGGGCATTCAGTGCGAAT, for which the PBM binding z-score is 5.14.

Sequence ATATGTAGGTTAGGGTGATTCAGAAAGTAGGGAA yielded a PBM binding z-score of 1.09.

Take CAAACTAGGTCAAAGGTCAAAGACGAGCCAACCA: the PBM binding z-score came out at 6.69.

TAGCCTAGGTCATGCGGGCCAGCATAGTGTCGGC had a PBM binding z-score of 2.7.

On to CGTCCAAGGTCAGATAGGTCAGTGAATGCCGAGT, for which the PBM binding z-score was found to be 4.9.

As to CCTACTGGGCCAAAGGTCAGTGATTCCAATGCTC, the PBM binding z-score came out at 2.88.

For ATCTCTAGGTAAAGTTCAGCGAAAGATCGATAGA, the PBM binding z-score was 1.84.

Take TCATATAGGTAAAAGGTCAAAGTCGGTGTGGTAA: the PBM binding z-score is 5.3.

Consider CCTTACGGGTCACGGGGTTATAGCACGACGAGCG, for which the PBM binding z-score was determined as 5.75.

AGAATGAGGTTAGCAAAGATCAGGGAAACGCTTG: the PBM binding z-score turned out to be 0.322.

As for TCGAGTAGGTTACGGGGGCATTCATGGATGAAGA, the PBM binding z-score came out at 3.71.

Sequence CGTCCAAGGTCAGCAGGTCACTGAAAGCGACGTG came in with a PBM binding z-score of 4.5.

The sequence TCTAGTTGGTCACGGAGGTCACACGCGACGGGTA displayed a PBM binding z-score of 5.87.

As for CCTAGTTGGTCAAGCTCACACACGCTATAGGTAC, the PBM binding z-score was 0.609.

For the sequence CAAACTAGGTCAAAGGTCAAACTCGAGCCAACCA, the PBM binding z-score stood at 6.96.

CGTCCAAGGTCACAGGAGGTCAGTGAAGACAGAT gave a PBM binding z-score of 6.62.

CTCGAAAGGTCGGTTGAGGTGACTATACGGATAA showed a PBM binding z-score of 2.77.

The sequence CCTAGTTGGTCAAGGTCTCACACGCTATAGGTAC displayed a PBM binding z-score of 0.578.

Consider TAGCCTAGGTCATTCAGGGGGCAGTATAGAAAGC, for which the PBM binding z-score was found to be 4.82.
